Source: PubChem BioAssay (EPA / NIEHS)
Active and inactive are the calls of the source. How the source made its calls: active means hit-call score of the fitted dose curve at least 0.9, where 1 is the maximum; inactive means score below 0.9.

Tests used:
Settings in all cases: mRNA level, 48 h; actives raise or lower the signal
[1] = read-out: Alkaline Phosphatase, Placental (ALPP) gene, ALPP (gene 250); assay: LTEA_HepaRG_ALPP: Life Technologies and Expression Analysis (LTEA) Assay for Alkaline Phosphatase, Placental (ALPP) gene using HepaRG (AID 2283468);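 on AC50: differentiated human HepaRG liver cells in serum-free induction medium; ALPP transcript by TaqMan qRT-PCR normalized to ACTB GAPDH and POLR2A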
In short: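 Using human liver HepaRG cells, chemicals are tested in duplicate over 48 h at half-log concentrations topping at 100 uM; phenobarbital 1 mM serves as induction control. ALPP mRNA change by qRT-PCR, bidirectional fit against vehicle.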

[2] = read-out: Bcl-2 (BAD) gene, BAD (gene 572); assay: LTEA_HepaRG_BAD: Life Technologies and Expression Analysis (LTEA) Assay for Bcl-2 (BAD) gene using HepaRG (AID 2283469)
In short: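 Activity values reflect up- or down-regulation of BAD mRNA in human HepaRG hepatic cells treated 48 h in serum-free medium, with eight-point half-log dosing capped at 100 uM and 0.5% DMSO vehicle.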

[3] = read-out: Bcl-2 (BAX) gene, BAX (gene 581); assay: LTEA_HepaRG_BAX: Life Technologies and Expression Analysis (LTEA) Assay for Bcl-2 (BAX) gene using HepaRG (AID 2283470)
In short: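 Human HepaRG cells treated in duplicate for 48 h across eight concentrations (max 100 uM, 0.5% DMSO); BAX expression measured by qRT-PCR.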

[4] = read-out: adenosine kinase (ADK) gene, ADK (gene 132); assay: LTEA_HepaRG_ADK: Life Technologies and Expression Analysis (LTEA) Assay for adenosine kinase (ADK) gene using HepaRG (AID 2283471)
In short: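 HepaRG (human liver), 48 h chemical exposure, 8-pt half-log series, top 100 uM, 0.5% DMSO vehicle. Readout: ADK mRNA by qRT-PCR vs housekeeping genes; bidirectional curve fit relative to DMSO baseline.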

[5] = read-out: Alpha-fetoprotein (AFP) gene, AFP (gene 174); assay: LTEA_HepaRG_AFP: Life Technologies and Expression Analysis (LTEA) Assay for Alpha-fetoprotein (AFP) gene using HepaRG (AID 2283472);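 on AC50: AFP transcript by TaqMan qRT-PCR normalized to ACTB GAPDH and POLR2A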
In short: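 Measures AFP mRNA change in HepaRG after 48 h chemical exposure (8 half-log concentrations, highest 100 uM, 0.5% DMSO). Fold change relative to DMSO, fitted in both directions.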

BCL2L11 (gene 10018) = assay: LTEA_HepaRG_BCL2L11: Life Technologies and Expression Analysis (LTEA) Assay for Bcl-2 (BCL2L11) gene using HepaRG (AID 2283473)
In short: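 Human hepatic HepaRG cultures are treated 48 h with test chemicals (maximum 100 uM, 0.5% DMSO vehicle). Expression of BCL2L11 is measured by qRT-PCR against ACTB, GAPDH and POLR2A, with activity in either direction scored relative to vehicle.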

[6] = read-out: Apolipoprotein A-V (APOA5) gene, APOA5 (gene 116519); assay: LTEA_HepaRG_APOA5: Life Technologies and Expression Analysis (LTEA) Assay for Apolipoprotein A-V (APOA5) gene using HepaRG (AID 2283474)
In short: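 Concentration-response of APOA5 expression in HepaRG: eight half-log doses to 100 uM, 48 h, qRT-PCR normalized to ACTB/GAPDH/POLR2A, bidirectional fitting with 0.5% DMSO as baseline.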

[7] = read-out: Apoptosis regulator Bcl-2 (Homo sapiens) (UniProt P10415); assay: LTEA_HepaRG_BCL2: Life Technologies and Expression Analysis (LTEA) Assay for Bcl-2 gene using HepaRG (AID 2283475);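 further: BCL2 transcript by TaqMan qRT-PCR normalised to ACTB GAPDH and POLR2A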
In short: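 Each chemical was tested in duplicate on HepaRG cultures held in serum-free induction medium for 48 h, highest concentration 100 uM with half-log dilutions. Transcript levels came from multiplexed qRT-PCR, normalised to housekeeping genes; activity was scored in either direction relative to DMSO.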

[8] = read-out: Bcl-2 (BID) gene, BID (gene 637); assay: LTEA_HepaRG_BID: Life Technologies and Expression Analysis (LTEA) Assay for Bcl-2 (BID) gene using HepaRG (AID 2283476)
In short: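 Assay used HepaRG hepatic cells treated 48 h in serum-free medium with half-log dilutions from 100 uM. Endpoint: BID mRNA, qRT-PCR, normalized to ACTB/GAPDH/POLR2A.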

Caspase-3 (Homo sapiens) = Caspase-3 (Homo sapiens) (UniProt P42574); assay: LTEA_HepaRG_CASP3: Life Technologies and Expression Analysis (LTEA) Assay for cysteine-aspartic acid protease (CASP3) using HepaRG (AID 2283477)
Caspase-3 (Homo sapiens), sequence (P42574 whole entry, looked up): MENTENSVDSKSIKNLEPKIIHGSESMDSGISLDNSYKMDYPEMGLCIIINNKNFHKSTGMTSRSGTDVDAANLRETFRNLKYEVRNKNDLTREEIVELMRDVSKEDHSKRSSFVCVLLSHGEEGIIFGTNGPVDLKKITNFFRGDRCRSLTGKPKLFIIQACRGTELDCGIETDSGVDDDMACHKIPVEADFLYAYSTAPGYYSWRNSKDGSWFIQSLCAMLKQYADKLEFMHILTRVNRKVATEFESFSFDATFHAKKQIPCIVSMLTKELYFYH
In short: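 Transcript-level assay: CASP3 mRNA in human HepaRG after 48 h treatment, eight half-log concentrations from 100 uM in 0.5% DMSO, quantified by qRT-PCR.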

[9] = read-out: Cytochrome P450 (CYP24A1), CYP24A1 (gene 1591); assay: LTEA_HepaRG_CYP24A1: Life Technologies and Expression Analysis (LTEA) Assay for Cytochrome P450 (CYP24A1) using HepaRG (AID 2283478)
In short: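 Gene expression of CYP24A1 by TaqMan qRT-PCR in HepaRG after 48 h treatment, highest concentration 100 uM; activity fitted in both directions relative to DMSO vehicle.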

[10] = read-out: Cytochrome P450 (CYP1A2), CYP1A2 (gene 1544); assay: LTEA_HepaRG_CYP1A2: Life Technologies and Expression Analysis (LTEA) Assay for Cytochrome P450 (CYP1A2) using HepaRG (AID 2283479);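 on AC50: TaqMan qRT-PCR transcript level normalized to ACTB GAPDH and POLR2A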
In short: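 In duplicate wells, HepaRG cultures maintained in 0.5% DMSO were treated 48 h across an 8-point, half-log series topping at 100 uM; phenobarbital (1 mM) served as induction control. Expression was read by qRT-PCR.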

[11] = read-out: cysteine-aspartic acid protease (CASP8), CASP8 (gene 841); assay: LTEA_HepaRG_CASP8: Life Technologies and Expression Analysis (LTEA) Assay for cysteine-aspartic acid protease (CASP8) using HepaRG (AID 2283480)
In short: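 Concentration-response in duplicate up to 100 uM (half-log steps, 0.5% DMSO) on differentiated HepaRG cultures for 48 h. Expression change of CASP8 mRNA is determined by TaqMan qRT-PCR with housekeeping-gene normalization.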

[12] = read-out: Cytochrome P450 (CYP2B6), CYP2B6 (gene 1555); assay: LTEA_HepaRG_CYP2B6: Life Technologies and Expression Analysis (LTEA) Assay for Cytochrome P450 (CYP2B6) using HepaRG (AID 2283481)
In short: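 Human HepaRG, 48 h dosing, 0.5% DMSO vehicle, top dose 100 uM. CYP2B6 transcript by qRT-PCR, housekeeping-normalized, bidirectional curve fit.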

[13] = read-out: Cytochrome P450 2C19 (Homo sapiens) (UniProt P33261); assay: LTEA_HepaRG_CYP2C19: Life Technologies and Expression Analysis (LTEA) Assay for CYP2C19 using HepaRG (AID 2283482)
In short: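 Endpoint: CYP2C19 mRNA change, bidirectional fit vs 0.5% DMSO. Cells: HepaRG, 48 h exposure, eight-point series topping at 100 uM. Quantitation: qRT-PCR normalized to ACTB, GAPDH, POLR2A.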

CYP2C9 (gene 1559) = assay: LTEA_HepaRG_CYP2C9: Life Technologies and Expression Analysis (LTEA) Assay for CYP2C9 using HepaRG (AID 2283484)
In short: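 Eight-point concentration-response (highest 100 uM, half-log dilutions) in HepaRG cells for 48 h; CYP2C9 expression by qRT-PCR normalized to ACTB, GAPDH, POLR2A. Bidirectional fit, DMSO baseline.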

CYP2E1 (gene 1571) = assay: LTEA_HepaRG_CYP2E1: Life Technologies and Expression Analysis (LTEA) Assay for CYP2E1 using HepaRG (AID 2283485)
In short: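 Assay uses 48 h exposure of HepaRG hepatic cells, eight concentrations to 100 uM. Expression of CYP2E1 is quantified by TaqMan qRT-PCR with ACTB, GAPDH and POLR2A normalization; curves fitted in both directions relative to vehicle.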

CYP2C8 (gene 1558) = assay: LTEA_HepaRG_CYP2C8: Life Technologies and Expression Analysis (LTEA) Assay for CYP2C8 using HepaRG (AID 2283483)
In short: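 This is a transcriptional endpoint in HepaRG cultures: 48 h exposure, highest concentration 100 uM. CYP2C8 mRNA is quantified by TaqMan qRT-PCR.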

[14] = read-out: Peroxisomal acyl-coenzyme A oxidase 1 (ACOX1) gene, ACOX1 (gene 51); assay: LTEA_HepaRG_ACOX1: Life Technologies and Expression Analysis (LTEA) Assay for Peroxisomal acyl-coenzyme A oxidase 1 (ACOX1) gene using HepaRG (AID 2283467)
In short: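 Human HepaRG hepatic cultures, 48 h treatment with test chemicals up to 100 uM. ACOX1 expression read by qRT-PCR relative to 0.5% DMSO vehicle.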

Apoptosis regulator Bcl-2 (Homo sapiens), sequence (P10415 whole entry, looked up): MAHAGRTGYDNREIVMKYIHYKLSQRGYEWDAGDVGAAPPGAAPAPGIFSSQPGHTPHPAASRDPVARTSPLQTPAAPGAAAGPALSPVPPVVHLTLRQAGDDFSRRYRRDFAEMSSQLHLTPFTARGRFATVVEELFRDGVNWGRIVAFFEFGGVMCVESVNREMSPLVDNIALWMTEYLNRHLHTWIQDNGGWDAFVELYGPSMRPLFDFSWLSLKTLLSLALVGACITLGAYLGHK
Cytochrome P450 2C19 (Homo sapiens), sequence (P33261 whole entry, looked up): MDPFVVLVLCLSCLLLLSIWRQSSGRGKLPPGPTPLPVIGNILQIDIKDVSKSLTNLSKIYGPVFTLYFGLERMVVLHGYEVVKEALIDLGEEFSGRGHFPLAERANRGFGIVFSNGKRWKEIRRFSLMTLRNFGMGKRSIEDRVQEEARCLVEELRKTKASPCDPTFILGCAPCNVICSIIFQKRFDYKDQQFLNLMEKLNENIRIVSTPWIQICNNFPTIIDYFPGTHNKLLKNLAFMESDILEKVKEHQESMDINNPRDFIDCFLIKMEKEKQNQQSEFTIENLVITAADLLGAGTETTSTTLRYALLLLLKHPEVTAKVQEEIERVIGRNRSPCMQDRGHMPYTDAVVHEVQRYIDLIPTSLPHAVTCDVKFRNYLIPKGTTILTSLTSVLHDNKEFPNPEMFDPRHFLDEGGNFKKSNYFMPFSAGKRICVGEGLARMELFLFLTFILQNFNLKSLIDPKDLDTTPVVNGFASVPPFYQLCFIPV

In the case of `Cn1cc(-c2ccccc2)c(=O)c(-c2cccc(C(F)(F)F)c2)c1`, the AC50 [1] was 50 µM (active), the outcome [2] was “inactive” and the outcome [3] was “inactive”. The outcome [4] was “inactive”, the outcome [5] was “inactive” and the outcome (BCL2L11 (gene 10018)) was “inactive”. The outcome [6] was “inactive”, the outcome [7] was “inactive” and the outcome [8] was “inactive”. The outcome (Caspase-3 (Homo sapiens)) was “inactive”, the outcome [9] was “inactive” and the AC50 [10] was 87.5 µM (active). For the same compound, the outcome [11] was “inactive”, the AC50 [12] was 1.09 µM (active) and the AC50 [13] was 4.63 µM (active). The AC50 (CYP2C9 (gene 1559)) was 0.468 µM (active) and the AC50 (CYP2E1 (gene 1571)) was 11.9 µM (active).
For `OCCCl`, the outcome [1] was “inactive”, the outcome [2] was “inactive” and the outcome [3] was “inactive”. For the same compound, the outcome [4] was “inactive”, the outcome [5] was “inactive” and the outcome (BCL2L11 (gene 10018)) was “inactive”. The outcome [6] was “inactive”, the outcome [7] was “inactive” and the outcome [8] was “inactive”. For the same compound, the outcome (Caspase-3 (Homo sapiens)) was “inactive”, the outcome [10] was “inactive” and the outcome [11] was “inactive”. For the same compound, the AC50 [12] was 50 µM (active), the outcome [13] was “inactive” and the outcome (CYP2C9 (gene 1559)) was “inactive”. For the same compound, the outcome (CYP2E1 (gene 1571)) was “inactive”.
For `Clc1ccc(C(c2ccc(Cl)cc2)C(Cl)(Cl)Cl)cc1`, the outcome [1] was “inactive”, the outcome [2] was “inactive” and the outcome [4] was “inactive”. For the same compound, the AC50 [5] was 50 µM (active), the outcome (BCL2L11 (gene 10018)) was “inactive” and the AC50 [6] was 50 µM (active). The AC50 [7] was 50 µM (active), the outcome [8] was “inactive” and the outcome (Caspase-3 (Homo sapiens)) was “inactive”. The outcome [9] was “inactive”, the outcome [11] was “inactive” and the AC50 [12] was 1.14 µM (active). The AC50 [13] was 2.78 µM (active), the AC50 (CYP2C8 (gene 1558)) was 12.5 µM (active) and the AC50 (CYP2C9 (gene 1559)) was 0.549 µM (active). For the same compound, the AC50 (CYP2E1 (gene 1571)) was 50 µM (active).
With `Cc1ccc([N+](=O)[O-])cc1` the outcome [1] was “inactive”, the outcome [2] was “inactive” and the outcome [4] was “inactive”. For the same compound, the outcome [5] was “inactive”, the outcome (BCL2L11 (gene 10018)) was “inactive” and the outcome [6] was “inactive”. For the same compound, the outcome [7] was “inactive”, the outcome [8] was “inactive” and the outcome (Caspase-3 (Homo sapiens)) was “inactive”. The outcome [11] was “inactive”, the AC50 [12] was 0.744 µM (active) and the AC50 [13] was 1.87 µM (active). The outcome (CYP2C9 (gene 1559)) was “inactive” and the AC50 (CYP2E1 (gene 1571)) was 20.2 µM (active).
`CCCCCCCCn1sccc1=O` was tested, and the outcome [1] was “inactive”, the outcome [2] was “inactive” and the outcome [4] was “inactive”. The AC50 [5] was 79.5 µM (active), the outcome (BCL2L11 (gene 10018)) was “inactive” and the AC50 [6] was 82.9 µM (active). The outcome [7] was “inactive”, the outcome [8] was “inactive” and the outcome (Caspase-3 (Homo sapiens)) was “inactive”. For the same compound, the outcome [9] was “inactive”, the outcome [11] was “inactive” and the AC50 [12] was 87 µM (active). The AC50 [13] was 81.8 µM (active), the AC50 (CYP2C8 (gene 1558)) was 85.9 µM (active) and the AC50 (CYP2C9 (gene 1559)) was 85.3 µM (active). For the same compound, the AC50 (CYP2E1 (gene 1571)) was 84.2 µM (active).
For `CCC(C)c1ccc(O)cc1` (stereo unspecified), the outcome [14] was “inactive”, the outcome [1] was “inactive” and the outcome [2] was “inactive”. The outcome [4] was “inactive”, the outcome [5] was “inactive” and the outcome (BCL2L11 (gene 10018)) was “inactive”. The outcome [6] was “inactive”, the outcome [7] was “inactive” and the outcome [8] was “inactive”. For the same compound, the outcome (Caspase-3 (Homo sapiens)) was “inactive”, the outcome [9] was “inactive” and the outcome [10] was “inactive”. For the same compound, the outcome [11] was “inactive”, the outcome [12] was “inactive” and the outcome [13] was “inactive”. For the same compound, the outcome (CYP2C9 (gene 1559)) was “inactive” and the outcome (CYP2E1 (gene 1571)) was “inactive”.
